Biological target: NRN1
Assay: pooled miR-30 sensor sort-seq; sequence = guide strand
Conditions: shRNA
Note: reference of the scale not given here.

In order of rising sensor-assay potency score (higher = more potent):
1. TCGTCTTGTCGTCCAGGCCCTG  -1.79
2. TTGTCGTCCAGGCCCTGCGGGT  -1.62
3. TTATCCCACATATCTTTCGCCC  -1.13
4. TCAGTGAAATATATCTGCCGTT  -1
5. TCTTGATGTTCGTCTTGTCGTC  -0.712
6. TTGGATGTTGAGGTTTTTGGAT  -0.637
7. TTCGTCTTGTCGTCCAGGCCCT  -0.542
8. TTCTTTTCTCAGTTTATCCCAC  -0.535
9. TGATGTTCGTCTTGTCGTCCAG  -0.489
10. ATCAGTGAAATATATCTGCCGT  -0.0404
11. TTGATGTTCGTCTTGTCGTCCA  0.18
12. TTGAAGACCGCATCGCACTTGC  0.325

Biological target: NRTN
Assay: as above
Conditions: shRNA

In order of falling sensor-assay potency score (higher = more potent):
1. TATCTCAGTACAGTTATCGCGA  0.0428
2. TAGCGGAACAGCACCGTCTCGT  -0.209
3. TGCACCGTGTGGTAGCGGCTGT  -1.01
4. TCTCAGTACAGTTATCGCGAGA  -1.15
5. TCGTCCTCGTAGGCCGTCGGGC  -1.36
6. ATGGACAGCACGGAGCTGCAGA  -1.37
7. AACAGCACCGTCTCGTCGGACG  -1.59
8. TCGTCGCAGCCCGAGGTCGTAG  -1.65
9. TCCTCGTAGGCCGTCGGGCGGC  -1.9
10. TGGCGCAGTCGTCGCAGCCCGA  -1.96

Biological target: NRXN1
Assay: as above
Conditions: shRNA

In order of falling sensor-assay potency score (higher = more potent):
1. AAGATTGACATAATCAGCCGAT  0.46
2. TTTGTGTCAATCTTTACAGTGT  0.163
3. TTTTGAGACAAGTCGTAGCAGA  -0.143
4. ATTGTTGCAAGCACACACCTTG  -0.22
5. TAGAATTAATCCATCTAGGGAT  -0.432
6. TTTCTTTAGCTACTCCTCCTAT  -0.523
7. TAAGTTTATATTATGTCTCAGA  -0.557
8. TATCATTGAGGTTATAGCCAGC  -0.792
9. TTGAACTTCAGCCATTTGCCGG  -0.927
10. TAAAGATATATGTCGTCCCAGG  -1.02
11. TATTTTTATATACAACCTCTTT  -1.15
12. TATTTCTATACAAGTGTCCATT  -1.16

Biological target: NT5C3L
Assay: as above
Conditions: shRNA

In order of rising sensor-assay potency score (higher = more potent):
1. TAGCCCGTTGACCACATCCAGA  -1.7
2. TTGTGTGCTTTGGTCCACCATT  -1.32
3. TTTCCATTATATGCAAACCTGC  -1.3
4. TCAGAAATCACCTGTAACCGGT  -0.094
5. AAACTTCTGAATCTTCTGCTGA  -0.000526
6. TTGGACTCTCTAACCACCTGGG  0.443
